Data published in PubChem BioAssay.
Entries with a potency or affinity are not part of this list. Records with an inconclusive call do not appear. Activity calls are given as the source filed them.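 Rule for the calls, unless noted: active = fitted half-maximal concentration for viability loss no higher than twice the top valid dose, in every repeat run; inconclusive = repeat runs disagree, flat partial loss, or poor curve fit; inactive = the rest.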

Tests used:
[1] = cytotoxicity in PAX8-dependent RMG-1 cells, dose response, cell-based, cherry-pick (AID 687029;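 active = signal drop whose fitted half-maximal concentration is at most twice the top valid dose, in every test run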;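 note: cells exposed to compound for 96 hours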)
[2] = cytotoxicity in IOSE-T80 ovarian epithelial cells, dose response, selectivity assay for PAX8 inhibitor project, cell-based, cherry-pick (AID 687032);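 note: cells exposed to compound for 96 h before reading; 0% = neutral control wells and -100% = 2 µM mitoxantrone kill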
[3] = inhibitors of CMV-promoter luciferase reporter, dose response, counter-screen for Pax8 inhibitor project, cell-based, HEK293, luminescence, dry powder (AID 743020;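 active = signal-lowering compounds whose fitted half-maximal concentration is at or below twice the top tested dose in every run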;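 note: HEK293 cells stably expressing the CMV luciferase reporter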)
[4] = non-specific cell cytotoxicity, dose response, cytotoxicity control for PAX8 inhibitor project, plate reader, dry powder samples (AID 743021; call rule not given here)

Measured: activity change, negative = inhibition

O=C(CC1SC(=Nc2cccc3ccccc23)N(Cc2ccccn2)C1=O)Nc1ccccc1Br (stereo unspecified)
inactive: [1] | [2] | [3]

O=C(NC1=CC(=O)c2ccccc2C1=O)c1ccccc1
inactive: [1] | [2] | [3]

COc1ccccc1C(=O)Nc1nc2ccccc2s1
inactive: [1] | [2] | [3]

COC(=O)C1=C(SC)N(c2ccccc2)C(c2ccccc2)CC1=O (stereo unspecified)
inactive: [1] | [2] | [3]

O=C(CCl)N=c1sccn1Cc1ccccc1Cl
inactive: [1] | [2] | [3]

COC(=O)C1=C(C)N(Cc2cccc(C(F)(F)F)c2)C(=NCC2CC2)NC1c1cccc(C(F)(F)F)c1 (stereo unspecified)
inactive: [1] | [2] | [3]

COc1ccccc1-c1ccc(OCCCN2CCC(C(O)(c3ccccc3)c3ccccc3)CC2)cc1
inactive: [1] | [2] | [3]

CN(C[C@H]1N[C@@H](CO)[C@@H]1c1ccc(C2=CCCC2)cc1)C(=O)c1ccc(F)cc1
inactive: [1] | [2] | [3] 0.4% [at 8 µM]

COc1ccc(S(=O)(=O)/N=C2\C=C(Nc3ccc(O)cc3)C(=O)c3ccccc32)cc1
inactive: [1] | [2] | [3]

CCC(OC(=O)c1ccc(S(C)(=O)=O)c([N+](=O)[O-])c1)C(=O)NC1C2CC3CC(C2)CC1C3 (stereo unspecified)
inactive: [1] | [2] | [3]

COC(=O)[C@@H]1Cc2c([nH]c3ccccc23)C(C)(C)N1C(=O)CCl
inactive: [1] | [2] | [3]

CC(C)N(CC(=O)Nc1ccc(Cl)cc1C(F)(F)F)C(=O)CCl
inactive: [1] | [2] | [3]

CC[C@@H](C(=O)[C@@H](C)[C@@H](O)[C@H](C)CCc1ccc(C)c(O)c1C(=O)O)[C@H]1O[C@](CC)([C@H]2CC[C@](O)(CC)[C@H](C)O2)C[C@@H]1C
inactive: [1] | [2] | [3]

O=C(OCc1ccccc1)N(CCCCN(CCCNCc1ccccc1)C(=O)OCc1ccccc1)CCCNCc1ccccc1
inactive: [1] | [2] | [3]

Cc1cccc(N(Cc2ccccc2)C(=O)CCl)c1
inactive: [1] | [2] | [3]

O=C(C[C@@H]1C/C=C/CC[C@H](Cc2ccc(F)cc2)C(=O)OC[C@@H](Cc2ccccc2)NC1=O)N[C@H](CO)Cc1ccccc1
inactive: [1] | [2] | [3]

Cc1ccc2c(CC(=O)OCC(=O)Nc3ccc(Cl)cn3)coc2c1
inactive: [1] | [2] | [3]

CCN1CCN(Cc2ccc(NC(=O)c3cc(NC(=O)c4cncc(-c5ccc(C#N)cc5)c4)cc(OC)c3)cc2C(F)(F)F)CC1
inactive: [1] | [2] | [3]

COc1cccc(N(C(=O)c2ccco2)c2nc(-c3sc(NC(=O)c4ccco4)nc3C)cs2)c1
inactive: [1] | [2] | [3]

CCOc1ccccc1NC(=O)c1nc(S(=O)(=O)Cc2ccccc2)ncc1Cl
inactive: [1] | [2] | [3]

COc1cccc(/C=N/Nc2ccc(C(=O)O)cc2)c1O
inactive: [1] | [2] | [3]

COc1ccc(/C=C/c2nc3ccccc3n2C)cc1
inactive: [1] | [2] | [3]

CC(C)CN1CCN(C(=O)COC(=O)c2ccc(S(C)(=O)=O)c([N+](=O)[O-])c2)CC1
inactive: [1] | [2] | [3]

C=C1CCc2c([nH]c3ccc(OCC(C)C)cc23)C1=O
inactive: [1] | [2] | [3]

Cc1nn(-c2nc3ccccc3[nH]2)c(=O)c2ccccc12
inactive: [1] | [2] | [3]

O=C(Nc1cccc(NC(=O)c2ccc([N+](=O)[O-])o2)c1)c1ccco1
inactive: [1] | [2] | [3]

COc1ccc(C(C(=O)NC2CCCCC2)N(C(=O)CCl)c2cccc(Cl)c2)cc1 (stereo unspecified)
inactive: [1] | [2] | [3]

COc1cccc(/C=N/Nc2cc(C)nc(-c3ccccc3O)n2)c1O
inactive: [1] | [2] | [3]

C=C1CC(Cn2cc(Br)c(=O)[nH]c2=O)(c2ccc(-c3ccccc3)cc2)OC1=O (stereo unspecified)
inactive: [1] | [2] | [3]

CS(=O)(=O)c1ccc(C(=O)OCC(=O)N2CCN(CCC3CCCCC3)CC2)cc1[N+](=O)[O-]
inactive: [1] | [2] | [3]

COc1ccc(C(=O)NNC(=O)c2ccccn2)cc1
inactive: [1] | [2] | [3]

C[C@H](CO)N1C[C@H](C)[C@@H](CN(C)C(=O)Nc2ccc3c(c2)OCO3)Oc2cc(C#Cc3ccncc3)ccc2S1(=O)=O
inactive: [1] | [2] | [3]

COc1cc(OC)nc(-n2ncc(Br)c(Br)c2=O)n1
inactive: [1] | [2] | [3]

Cc1ccc(S(=O)(=O)CCC(=O)c2ccc(O)cc2O)cc1
inactive: all assays above

O=S(=O)(/C(=C/c1ccc(C(F)(F)F)cc1)c1nc2ccccc2[nH]1)c1ccccc1
inactive: all assays above

C[C@H](CO)N1C[C@H](C)[C@H](CN(C)S(=O)(=O)c2cccc(F)c2)OCc2ccccc2-c2c(n(C)c3ccccc23)C1=O
inactive: all assays above

O=C(Nc1ccc([N+](=O)[O-])cn1)c1cc(-c2cccc(Br)c2)nc2ccccc12
inactive: all assays above

Cn1c(CCN2CCN(c3ccccn3)CC2)nc2cc(NS(=O)(=O)c3ccc(Cl)cc3)ccc21
inactive: all assays above

COc1ccc(C(=O)c2cc([N+](=O)[O-])ccc2N2CCOCC2)cc1
inactive: all assays above

COc1nn(-c2ccccc2)c(=O)c(Cl)c1Cl
inactive: all assays above

COc1ccc(NC(=O)C(Sc2nnc(-c3ccncc3)n2-c2ccccc2C)c2ccccc2)cc1Cl (stereo unspecified)
inactive: all assays above

O=C(Nc1ccc(Cl)cc1)Nc1ccc(N2CCCC2)c(S(=O)(=O)Nc2ccccc2Cl)c1
inactive: all assays above

COc1cc(Cl)c(NC2=CC(=O)C(=O)c3ccccc32)c(OC)c1
inactive: all assays above

O=C(Nc1cccc(NC(=O)c2ccccc2Cl)c1)c1ccc([N+](=O)[O-])o1
inactive: all assays above

O=C(OCC(=O)N1CCN(C(=O)c2ccco2)CC1)c1cccc(S(=O)(=O)N2CCc3ccccc32)c1
inactive: all assays above

O=C(Nc1cccc(F)c1)N1CCCCN2[C@@H](CO)[C@H](c3ccc(C#Cc4ccccc4)cc3)[C@@H]2C1
inactive: all assays above

CC(=O)NC(CCc1ccc(Cl)c(Cl)c1)c1cccc(O)c(=O)c1 (stereo unspecified)
inactive: all assays above

COc1ccc(NS(=O)(=O)c2ccc(N3CCCC3)c(NC(=S)Nc3ccc(SC(F)F)cc3)c2)cc1
inactive: all assays above

CC(C)c1ccc(/C=C(\c2nc3ccccc3[nH]2)S(=O)(=O)c2ccccc2)cc1
inactive: all assays above

Cc1cccc(NC(=O)CC23CC4CC(C2)CC(n2nnc(C)n2)(C4)C3)c1
inactive: all assays above

O=C1c2c(O)ccc(O)c2C(=O)c2c(NCCNCCO)ccc(NCCNCCO)c21
inactive: all assays above

O=C(C[C@@H]1C[C@H]2c3cc(NS(=O)(=O)c4ccc(F)cc4)ccc3O[C@H]2[C@@H](CO)O1)NCc1ccc(Oc2ccccc2)cc1
inactive: all assays above

CCCCCCN1C[C@@H](n2cc(-c3ccc(F)cc3)nn2)[C@H](O)C[C@@H]1c1ccc(Cl)cc1
inactive: all assays above

CCOC(=O)Nc1ccc2c(c1)N(C(=O)CCCl)c1ccccc1[S@]2=O
inactive: all assays above

O=C(CCc1ccc(S(=O)(=O)NCc2ccccc2)cc1)NCc1ccco1
inactive: all assays above

CCC(=O)Oc1ccc2c(C)cc(=O)oc2c1C(=O)c1ccccc1
inactive: all assays above

C[C@@H]1CCCCO[C@@H](CN(C)Cc2ccc(Cl)c(Cl)c2)[C@H](C)CN([C@@H](C)CO)C(=O)c2cc(NC(=O)CCC(F)(F)F)ccc2O1
inactive: all assays above

CCN(CC)c1ccc(C(NC(=O)C(C)C)c2ccc3cccnc3c2O)cc1 (stereo unspecified)
inactive: all assays above

COc1cccc(/C=C2\SC(=S)N(CCC(=O)NCCc3ccc(O)cc3)C2=O)c1
inactive: all assays above

O=C1/C(=C\c2ccc(Cl)c(Cl)c2)CN(C(=O)CCN2CCOCC2)C/C1=C/c1ccc(Cl)c(Cl)c1
inactive: all assays above

CC(=O)c1cccc(-c2csc3ncnc(Sc4nnnn4C)c23)c1
inactive: all assays above

CN(Cc1ccccc1)N=Nc1nc[nH]c1C(N)=O
inactive: all assays above

CCCCn1nc(C(=O)Nc2cc(C(F)(F)F)ccc2N2CCOCC2)ccc1=O
inactive: all assays above

CCCCNC(=O)C(Sc1ccccc1)c1ccccc1 (stereo unspecified)
inactive: all assays above

Cc1ccc(NC(=O)c2ccc([N+](=O)[O-])s2)cc1S(=O)(=O)N1CCOCC1
inactive: all assays above

CCSc1nc(-c2ccccc2)nc(C(Cl)Cl)n1
inactive: all assays above
